Compound activity (PubChem)
Hits are enriched below; roughly 27% of the tested compounds scored in any of these assays.
CYP2C19 inh: inhibitors of human CYP2C19. P33261. hit rate 21% among 96,000. inhibition, % at 5 µM. CYP2C19 Supersomes, luciferin-H EGE luminescence, 30 min;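 active = CYP2C19 inhibition above a set limit at 5 µM in the primary screen, cut at about 50% in these data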;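 also: plate controls were negative control wells for no effect and 2.5 mM tranylcypromine positive control for full effect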
CYP2C9 inhib: blocks human cytochrome P450 2C9. hit rate 20% among 96,000. P11712. inhibition, % at 5 µM. CYP2C9 Supersomes, luciferin-H conversion, luminescence. AID 777;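 active = blocking of liver enzyme CYP2C9 beyond about 50% at 5 µM, limit read from the data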
CYP2C9 act: activators of human CYP2C9. recombinant CYP2C9, luciferin-H conversion, luminescence; stronger effect = higher value; factor 1 = untreated enzyme, 0 = blocked. activation factor at 5 µM. hit rate 1.4% among 96,000;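 active = activation factor of 2 or more for CYP2C9 at a 5 µM dose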;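 also: 0 = sulfaphenazole-blocked wells and 1 = vehicle-only wells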
Cav32 inh: human Cav3.2 channel inhibition, primary screen | AID 449739 | hit rate 4% among 100,000 | B-score at 10 µM | Cav3.2-expressing cells, Fluo-4 calcium fluorescence FDSS; stronger effect = lower value | O95180;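 active = single-dose well whose peak fluorescence ratio is a statistical outlier from its plate by either plate-standardised score or position-corrected B-score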
CYP2C19 activ: cytochrome P450 2C19 (human) activation. 96,000 tested, under 10 active. P33261. recombinant CYP2C19, luciferin-H EGE luminescence; stronger effect = higher value; 0 = fully inhibited enzyme, 1 = untreated enzyme. activation factor at 5 µM;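 active = activation factor of at least 2 at 5 µM in the primary screen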;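 also: 0 = wells with 2.5 mM tranylcypromine and 1 = vehicle-only wells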
Numbers without * were called inactive; x = no result given.

SMILES	CYP2C19 inh	CYP2C9 inhib	CYP2C9 act	Cav32 inh	CYP2C19 activ
O=C(NCc1cccnc1)C1CCN(S(=O)(=O)N2CCC3(CC2)OCCO3)CC1	-12	-6	1.1	0.79	1.1
O=C(CN(c1ccccc1)S(=O)(=O)c1ccccc1)N1CCN(Cc2ccc3c(c2)OCO3)CC1	69*	89*	0.1	-1.7	0.3
CC1=C(C(=O)OC(C)C)C(c2ccc(Br)s2)NC(=O)N1C (stereo not drawn)	99*	88*	0.1	-4.4*	0
CCNc1nc(NCC)nc(OCCOC(=O)c2ccccc2)n1	51*	28	0.7	0.63	0.5
CCCSc1oc(-c2ccco2)nc1S(=O)(=O)c1ccccc1	90*	-24	1.2	-2.1	0.1
O=c1cc2[nH]c3ccccc3c(=O)n2nc1-c1ccccc1	37	71*	0.3	0.85	0.6
CCCc1c(O)c2ccccc2n(-c2ccccc2)c1=O	31	-16	1.2	1.4	0.7
O=c1cc(CSc2nnc(-c3cccs3)n2Cc2ccccc2)nc2sc3ccccc3n12	93*	95*	0	-1.8	0.1
CC(CCc1ccccc1)NS(=O)(=O)c1ccccc1 (stereo not drawn)	55*	75*	0.3	-2.5	0.5
COC(=O)NCCOc1nc(N(C)C)nc(N(C)C)n1	0	-2	1	-0.09	1
Cn1c(=O)c2c(nc(SCC(=O)O)n2Cc2cccc(C(F)(F)F)c2)n(C)c1=O	-2	8	0.9	0.58	1
COc1ccc(OC)c(S(=O)(=O)N(C)CC(=O)N2CCN(c3cccc(Cl)c3)CC2)c1	85*	92*	0.1	-6.8*	0.2
COc1ccc(NC(=O)C2CCN(c3nc(C)cc(C)n3)CC2)cc1	x	x	x	0.4	x
O=C(Cc1coc2ccc3ccccc3c12)NCc1ccccc1	86*	-184	2.8*	-1.3	0.1
COc1ccc(N2CCN(C(=O)CCCn3c(=S)[nH]c4cc5c(cc4c3=O)OCO5)CC2)cc1	-4	74*	0.3	0.075	1
CC(=O)N1CCN(C(=S)c2ccc(N(C)C)cc2)CC1	16	8	0.9	-0.058	0.8
Cc1cccc(C)c1-n1c(C)cc(/C=N/NC(N)=S)c1C	91*	93*	0.1	-5.9*	0.1
Cc1ccc(-n2nnnc2SCC(=O)N2CCc3ccccc3C2)c(C)c1	1	-100	2*	-1.8	1
O=C(NCCC1=CCCCC1)c1ccc2c(c1)N(Cc1ccccc1)C(=O)CS2	49	75*	0.3	-3.9	0.5
O=C(CSCC(=O)N1CCN(c2ccccc2)CC1)Nc1nc(-c2ccc(Cl)s2)cs1	-2	61*	0.4	-5.6*	1
C=CCOC(=O)C1=C(C)Nc2ncnn2C1c1cccs1 (stereo not drawn)	42	32	0.7	0.39	0.6
Cc1c(C)n(C(=O)CSc2nc3ccccc3[nH]2)c2ccccc12	95*	94*	0.1	-2.6	0.1
Cc1cc(NC(=O)CCC(=O)N(c2ccc(F)cc2)C2(C(=O)NC3CCCCC3)CCCC2)no1	23	29	0.7	-3.7*	0.8
O=C(C1CCCN(S(=O)(=O)Cc2ccccc2)C1)N1CCC(Cc2ccccc2)CC1 (stereo not drawn)	97*	85*	0.1	-5.5*	0
COCC(=O)Nc1ccc(S(=O)(=O)Nc2cc(C)nc(C)n2)cc1	-1	-3	1	0.48	1
SMILES	CYP2C19 inh	CYP2C9 inhib	CYP2C9 act	Cav32 inh	CYP2C19 activ
COC(=O)CC(N)c1ccc(OC)c2ccccc12 (stereo not drawn)	16	-7	1.1	0.68	0.8
CCOC(=O)c1oc2ccccc2c1NC(=O)c1cccc(OC)c1	17	28	0.7	-0.29	0.8
Cc1csc(NC(=O)CSc2nnc3ncccn23)n1	15	5	0.9	-0.13	0.8
O=C(NCC(=O)N(Cc1cccs1)C(C(=O)NC1CCCCC1)c1cccnc1)c1ccco1 (stereo not drawn)	x	x	x	-0.077	x
O=C(O)c1cc(NCc2cccs2)ccc1N1CCOCC1	-2	-1	1	-0.31	1
COc1ccc2c(c1OC)C(=O)N1c3ccccc3C(=O)N(c3ccccc3)C21 (stereo not drawn)	16	59*	0.4	-1.7	0.8
Cc1cc(C)cc(OCC(=O)N2N=C(C(F)(F)F)CC2(O)C(C)(C)C)c1 (stereo not drawn)	x	x	x	-4.3*	x
Cc1cccc(C(=O)NC2CCN(C(=O)N3CCOCC3)CC2)c1	-10	-12	1.1	-0.59	1.1
CC1(C)C2CCC1(C)C(OC(=O)CSc1nc(N)cc(=O)[nH]1)C2 (stereo not drawn)	22	-1	1	-0.0055	0.8
c1ccc(-c2nnc(CN3CCC4(CC3)OCCO4)o2)cc1	53*	3	1	-0.27	0.5
CCc1ccc(C(C)NC(=O)c2ccc(F)cc2)cc1 (stereo not drawn)	55*	51*	0.5	-4.1*	0.4
Cc1ccc2oc3nc(C)c(C(=O)O)cc3c(=O)c2c1	60*	31	0.7	1.5	0.4
Cc1ccc(C(=O)NCC(=O)NCC(=O)OCc2ccc(Oc3ccc([N+](=O)[O-])cc3)cc2)cc1	x	x	x	-0.96	x
O=C(CN1C(=O)c2ccccc2C1=O)c1ccccc1	26	51*	0.5	1.3	0.7
CCOCCc1nnc(NC(=O)COC)s1	9	29	0.7	0.61	0.9
CCc1ccc(NC(=O)Cc2cn(C)c3ccccc23)cc1	42	-149	2.5*	-4.8*	0.6
Cn1cc(C(=O)c2ccc(Cl)cc2Cl)cc1C(=O)N/N=C(\N)COc1ccccc1	2	19	0.8	-6.6*	1
O=c1ccc(Cl)cn1Cc1ccccc1F	x	x	x	0.02	x
CCOC(=O)c1cnc2c(C#N)c(C)nn2c1-c1ccccc1	95*	11	0.9	-0.2	0.1
CN(C)CCCNCC(=O)Nc1ccccc1N1CCOCC1	2	67*	0.3	0.15	1
COc1ccc(CCNC(=O)C2CC(c3ccccc3[N+](=O)[O-])=NO2)cc1 (stereo not drawn)	21	40	0.6	-0.46	0.8
CCOC(=O)N1CCN(C(=O)c2cccn3c(=O)c4sccc4nc23)CC1	26	12	0.9	0.19	0.7
Cc1ccc2cc(CN(Cc3ccco3)C(=O)NCc3ccccc3)c(=O)[nH]c2c1C	22	37	0.6	-4.3*	0.8
COc1ccc(S(=O)(=O)N2CCCC(C(=O)NCc3ccccn3)C2)cc1Cl (stereo not drawn)	36	-59	1.6	0.46	0.6
CS(=O)(=O)N(CC(=O)Nc1cccc(F)c1)Cc1ccccc1	91*	82*	0.2	-0.23	0.1
Cc1ccc(/C=N\Nc2cn[nH]c(=O)c2Cl)cc1	-2	-3	1	-5.3*	1
COc1ccc(C2=Nn3c(nnc3-c3cccnc3)SC2)cc1OC	15	23	0.8	0.79	0.8
